Bioassay records deposited in PubChem by National Center for Advancing Translational Sciences (NCATS).
Sampled rows, rich in hits. Any-hit rate of the full collection: about 10%.
ALOX12 inhib: 12-hLO (ALOX12) enzyme inhibition | P18054 | purified 12-hLO, xylenol orange hydroperoxide absorbance | Potency, µM (series often up to 57.1 µM), inactives show at the highest dose activity change, negative = inhibition, actives largely listed as inhibitors | 150,000 compounds, 0.12% hits | AID 1452; further: potency means the concentration at half of the fitted maximal effect; nearly all actives have a fitted effect of over 55% in size
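150 nM 12hLO, 25 mM Hepes pH 7.0 + 0.01% Triton X-100; cpd preinc 15 min RT; 40 uM arachidonic acid, 30 min RT; Fe-XO 30 min; A573/A405 ratio as read-out.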
GLA spleen mod: inhibitors or activators of human alpha-galactosidase in spleen homogenate; Potency, µM (highest dose often 80 µM), inactives show at the highest dose activity change, negative = inhibition, usual class: inhibitors; AID 2107; 240,000 compounds, 0.008% hits; human spleen homogenate, 4MU-alpha-Gal fluorescence, 40 min;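 further: potency means the concentration at half of the fitted maximal effect; 0% = enzyme with vehicle and -100% = no enzyme basal signal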
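Fluorogenic readout (Ex 365/Em 440 nm) of 4-methylumbelliferone released from 1 mM 4-MU-alpha-galactoside by spleen homogenate, 40 min at 37C, pH 5.0. Data normalized to no-enzyme and enzyme controls; Hill-equation AC50 from compound titrations.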
PNC inhibitor: inhibitors of perinucleolar compartment assembly; PC3M PTB-GFP, PNC prevalence imaging, 16 h; hits give low values; activity change (PNC), negative = inhibition, % at 10 µM; 140,000 compounds, 3.1% hits; AID 2417;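 active means readout at or below -70, meaning at least 70% loss of cells showing the perinucleolar compartment, a nuclear body marking cancer cells; inconclusive means readout between -30 and a set limit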;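 further: plate controls were DMSO wells for no effect and camptothecin positive control wells for full effect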
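Compounds are pinned in duplicate onto adhered PC3M cells stably expressing GFP-tagged PTB and incubated 16 h at 37 C. Cells are then fixed, nuclei stained with Hoechst, and PNC-positive cells counted.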
GLA inh pH 4.5: blocks human alpha-galactosidase A at pH 4.5 | activity change, negative = inhibition, % at 105 µM | P06280 | 230,000 tested, under 10 active | purified enzyme, 4-MU-alpha-Gal fluorescence, pH 4.5;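 further: 0% = full activity with enzyme and -100% = basal without enzyme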
ALDH1A1 block: blocks purified human ALDH1A1 activity; P00352; Purified ALDH1A1, NADH fluorescence, propionaldehyde substrate; Potency, µM (doses to about 75.3 µM), for the others: at the top dose activity, negative = inhibition, actives largely listed as inhibitors; 220,000 compounds, 7.3% hits; AID 1030; active means well fitted inhibition curve with a large enough effect, not every such curve was filed as active; inconclusive means small, poorly fitted or top-dose-only effect, or another doubt; inactive means no such curve, though single readings can be large or run the other way;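 further: potency means the concentration at half of the fitted maximal effect; plate controls were no enzyme wells and a reference inhibitor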
HPGD inh: HPGD (human) dehydrogenase inhibition. purified HPGD, NADH fluorescence kinetic, PGE2 substrate. P15428. 150,000 compounds, 4.3% hits. Potency, µM, for the others: at the top dose activity change, negative = inhibition, most hits filed as inhibitors; active means well fitted inhibition curve with a large enough effect, not every such curve was filed as active; inconclusive means small, poorly fitted or top-dose-only effect, or another doubt; inactive means no such curve, though single readings can be large or run the other way; further: potency means the concentration at half of the fitted maximal effect
Target sequence (P15428 whole entry, looked up): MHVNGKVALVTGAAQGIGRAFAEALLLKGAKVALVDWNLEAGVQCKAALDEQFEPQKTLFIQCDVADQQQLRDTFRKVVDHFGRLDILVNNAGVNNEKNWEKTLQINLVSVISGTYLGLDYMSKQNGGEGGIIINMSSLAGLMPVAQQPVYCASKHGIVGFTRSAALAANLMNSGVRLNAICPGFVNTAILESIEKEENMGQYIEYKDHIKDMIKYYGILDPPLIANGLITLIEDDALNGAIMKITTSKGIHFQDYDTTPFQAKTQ
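NADH formation kinetics: reaction with 30 uM PGE2 and 1 mM NAD+ (final), 20 nM enzyme, Tris-HCl pH 8 with Tween 20, after 15 min compound preincubation at room temperature. Fluorescence change, last versus first of five reads.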
Active calls of the source: *; u = inconclusive; x = no result given; ! = a repeat was not active; [ ] = another dose, or the depositor's remark. Unless noted, the call rests on the fitted dose curve; in most records, active means well fitted curve in the direction sought with a large enough effect; inconclusive means small, poorly fitted or top-dose-only effect, or another doubt; inactive means no such curve, though single readings can be large; an effect the other way counts as inactive or inconclusive. Unless noted, on the % scale 0 is the no-effect control and ±100 the full control effect.

SMILES	ALOX12 inhib	GLA spleen mod	PNC inhibitor	GLA inh pH 4.5	ALDH1A1 block	HPGD inh
O=C(CCc1nc(-c2ccccc2Cl)no1)NCC1CCCO1 (stereo not drawn)	x	-1.5%	x	-4.2	-8.0%	x
N#CCCn1c(=O)cnc2cnc(N3CCOCC3)nc21	-18.1%	-0.5%	x	x	u	u
COc1ccccc1/C=C/C(C)=O	-3.4%	-3.5%	25.2	1.1	-12.8%	-26.6%
CCCn1c2c(c(O)c(C(=O)Nc3nccs3)c1=O)CCCC2	-3.4%	12.4%	-11.1	1.1	u	x
COC(=O)c1sc(=S)n(Cc2ccccc2)c1C	x	9.2%	x	-3.6	8.91µM*	x
CCNc1ncc2nc(CCc3ccccc3)c(=O)n(C[C@H]3CCCO3)c2n1	x	18.3%	x	x	u	x
COc1cc(/C=C/C(=O)c2ccc(NS(=O)(=O)c3ccc(C)cc3)cc2)ccc1OC(F)F	-22.7%	-1.2%	-28.2	2.7	-1.5%	15.8µM*
CC(=O)N1CCCc2cc(S(=O)(=O)NC(C(=O)NC3CCCCC3)C(C)C)ccc21 (stereo not drawn)	1.0%	0.6%	40.6	4.0	7.08µM*	-5.0%
CCCc1c(C)[nH]c2ccc(C(=O)O)cc2c1=S	x	-19.0%	x	-3.7	x	x
CCC/C=C(\CCC)C(NC(=O)Oc1ccc(F)cc1)c1ccc(C(=O)OC)cc1 (stereo not drawn)	-1.1%	2.0%	x	5.1	5.1%	-8.2%
O=C(CSc1nc2ccc([N+](=O)[O-])cc2s1)c1ccc2ccccc2c1	1.7%[11.4 µM]	-9.3%	x	-4.5	11.2µM*!	-4.2%
N#CC1=C(N)OC(c2ccccc2)=C(C#N)C1c1ccc2c(c1)OCO2 (stereo not drawn)	-24.8%	3.2%	1.1	-6.3	1µM*	14.1µM*
Nc1ncnc2c1ncn2[C@@H]1O[C@H](COP(=O)(O)OP(=O)(O)OC[C@H]2OC(O)[C@H](O)[C@@H]2O)[C@@H](O)[C@H]1O (stereo partly drawn)	x	6.8%	x	x	-5.1%	x
CCn1ccnc1CN(C)Cc1cn(-c2ccccc2)nc1-c1ccc(OC)cc1F	x	8.9%	x	0.4	0.3%	x
CC(C)(C)C(=O)N1CCc2cc(-c3csc(N)n3)ccc21	7.1%	2.9%	25.0	3.9	-1.8%	-23.2%
CC(C)c1ccc(NC(=O)CCCN2C(=S)NC(C)(C)CC2C)cc1 (stereo not drawn)	x	3.1%	x	-2.7	5.01µM*	x
O=C(CSc1nnnn1C1CCCCC1)NCc1ccco1	-1.8%	-6.4%	-19.2	-4.6	u	-5.2%
CCOc1cc(C)c(C(C)C)cc1S(=O)(=O)NCc1ccccn1	-0.9%	-24.1%	-81.6*	4.7	14.1µM*	1.8%
COc1ccc(N=C2S/C(=C\c3ccc(OC(C)C(=O)O)c(OC)c3)C(=O)N2CCc2c[nH]c3ccccc23)cc1 (stereo not drawn)	x	-4.8%	x	-9.0	14.1µM*	x
O=C1C=CC(O)(c2cc(=O)c3c(O)cc(O)cc3o2)C=C1	-4.2%	-2.4%	-118.9*	3.9	-2.0%	-7.7%
O=C(CSc1nc2ccccc2s1)Nc1ccc(Cl)c(C(=O)O)c1	x	4.1%	x	2.5	2.51µM*	x
CN1C(=O)C2(c3ccccc31)c1c(oc3ccccc3c1=O)C(=O)N2CCO (stereo not drawn)	x	2.3%	x	3.2	x	x
O=[N+]([O-])c1cccc(/C([O-])=C(/C(=S)Nc2ccccc2)[n+]2ccccc2)c1	-4.9%	-13.1%	14.3	2.4	u	-25.6%
Cc1cc(=O)[nH]c(SCC(=O)C23CC4CC(CC(C4)C2)C3)c1C#N	2.6%	0.2%	28.9	4.3	3.16µM*	-18.4%
CC(C)Sc1nc2c(c(=O)[nH]c(=O)n2C)n1CCc1ccccc1	-3.0%	-3.3%	u	0.4	u	-13.1%
CNC(=O)c1ncoc1-c1ccc(Cl)cc1	x	-0.5%	x	3.7	x	x
Cc1nn(-c2cc(N3CCNCC3)ccc2[N+](=O)[O-])c(=O)c2ccccc12	-2.0%	-2.2%	-97.0*	-9.6	u	-8.2%
COCCSc1nnc(NC(=O)C2CCCO2)s1 (stereo not drawn)	-3.7%	1.3%	-24.3	6.8	5.0%	-7.8%
CCN1C(=O)C(O)(C2COC(C)(C)CC2=O)c2cc(Br)ccc21 (stereo not drawn)	8.0%	6.8%	u	-3.3	8.91µM*	-12.6%
